Assay outcomes (PubChem BioAssay)
Hits are enriched below; roughly 19% of the tested compounds scored in any of these assays.
DT40 TDP1 CPT: growth inhibition of DT40 Tdp1-/-;hTDP1 cells with camptothecin (screen for TDP1 inhibitors); chicken DT40 Tdp1-/-;hTDP1 cells + 20 nM CPT, ATP luminescence, 48 h; hit rate 12% among 420,000; Potency, µM (doses to about 46.2 µM), for the others: at the highest dose activity change, negative = growth inhibition, actives largely listed as inhibitors; AID 686979; further: potency means the concentration at half of the fitted maximal effect; on the % scale 0 is the no-effect control and ±100 the full control effect; nearly all actives have a fitted effect of over 55% in size
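Cell growth measured by CellTiter-Glo luminescence after a minimum 48 h, 37 C compound exposure with 20 nM CPT in Tdp1-knockout DT40 cells stably expressing hTDP1, seeded 400/well; qHTS titration format.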
BCR signal inh: chronic active BCR signaling inhibition. ABC-DLBCL IkBa-CBG/CBR reporter, luminescence ratio, 4 h. Potency, µM (top dose mostly 46.1 µM), without a hit: at the highest dose activity change, negative = inhibition, usual class: inhibitors. hit rate 0.05% among 340,000. AID 493014; active means well fitted inhibition curve with a large enough effect in the signal ratio, with a control signal flat, not every such curve was filed as active; inconclusive means small, poorly fitted or top-dose-only effect, or effect the other way, or a change in a side signal; the % refers to the signal ratio;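 further: potency means the concentration at half of the fitted maximal effect; plate controls were basal doxycycline-induced cells for no effect and cells given 10 µM MG132 for full effect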
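TMD8 human ABC-DLBCL cells with doxycycline-inducible IκBα–green luciferase fusion and unfused red luciferase, in 0.5% FBS medium; compounds up to 46 uM, 4 h at 37C. Green/red luminescence ratio, filter-overlap corrected, fitted to concentration-response curves.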
MCF10A rereplic: inducers of DNA re-replication in MCF 10A breast cells. MCF 10A DNA re-replication, Hoechst nuclear intensity, 48 h. Potency, µM (top dose mostly 46.1 µM), for inactives: top-dose activity, positive = re-replication, most hits filed as activators. hit rate 2.9% among 350,000. AID 624296; further: potency means the concentration at half of the fitted maximal effect; % of control where 0% means no effect; nearly all actives have a fitted effect of over 50% in size
DT40 TDP1 no CPT: qHTS for Inhibitors of human tyrosyl-DNA phosphodiesterase 1 (TDP1): qHTS in cells in absence of CPT; DT40 Tdp1-/- hTDP1 cells, no CPT, ATP luminescence, 48 h; Potency, µM (top dose mostly 46.2 µM), without a hit: at the top dose activity change, negative = growth inhibition, actives largely listed as inhibitors; hit rate 15% among 420,000; AID 686978, 2013; further: potency means the concentration at half of the fitted maximal effect; on the % scale 0 is the no-effect control and ±100 the full control effect; nearly all actives have a fitted effect of over 55% in size
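Growth kinetics read by CellTiter-Glo luminescence after ≥48 hr at 37 °C. Cells: DT40 Tdp1-/- stably carrying human TDP1, 400 per well, compound exposure in the absence of CPT (DMSO vehicle).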
IL1B secr inh: inhibitors of inflammasome signaling (IL-1 beta secretion); activity change, % at 57.5 µM; hit rate 4.7% among 360,000; THP-1 LPS/ATP IL-1B secretion, AlphaLISA, 16 h; hits give low values; in the data active means activity change below about -50%; inconclusive means mostly about -30% to -49%; further: on the % scale 0 is the no-effect control and ±100 the full control effect
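Secreted IL-1B measured by AlphaLISA bead assay after 16 h compound exposure of THP-1 cells; compounds (final up to 57.5 uM) added 1 h before LPS (250 ng/mL) and ATP (1.25 mM) stimulation; lower signal means less secretion.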
SW480 rerep: inducers of DNA re-replication in SW480 colon cancer cells; SW480 DNA re-replication, Hoechst DNA content imaging, 48 h; Potency, µM (doses to about 46.1 µM), for inactives: at the highest dose re-replication activation, actives largely listed as activators; hit rate 1.8% among 340,000; further: potency means the concentration at half of the fitted maximal effect; % of control where 0% means no effect; nearly all actives have a fitted effect of over 55% in size
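SW480 cells exposed to compounds for 48 hr at 37 C, 5% CO2, then Hoechst-stained 40 min. Nuclear DNA content imaged by fluorescence scanning (405 nm excitation, 500-530 nm emission); re-replication scored as increased high-intensity nuclei.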
* = called active by the depositor; u = inconclusive; x = no result shown; [ ] = dose if it differs, or a comment. Unless noted, the call rests on the fitted dose curve; in most records, active means well fitted curve in the direction sought with a large enough effect; inconclusive means small, poorly fitted or top-dose-only effect, or another doubt; inactive means no such curve, though single readings can be large; an effect the other way counts as inactive or inconclusive.

SMILES	DT40 TDP1 CPT	BCR signal inh	MCF10A rereplic	DT40 TDP1 no CPT	IL1B secr inh	SW480 rerep
COc1cc(C2NC(=O)NC(C)=C2C(=O)OC(C)(C)C)ccc1OCC(N)=O (configuration not stated)	3%	-14%	0%	11%	5	-20%
Cc1ccc(C)c(CC(=O)N2CCCC(c3cc(C(=O)Nc4ccc5c(c4)OCO5)no3)C2)c1 (configuration not stated)	15µM*	x	x	16µM*	-25	x
COc1ccc(Oc2c(C=O)c3ccccc3n2C)cc1	u	0%	7%	u	u	14%
COC(=O)c1ccccc1NC(=O)Cn1nnc2sc(-c3ccccc3)cc2c1=O	-3%	x	x	2%	x	x
Cc1ccc(OCC(=O)NNC(=O)C2CCN(c3ncnc4sc(C)c(C)c34)CC2)cc1	u	0%	-9%	u	-17	-17%
OCCN1CCN(c2ncnc3c2ncn3[C@H]2CN(Cc3ccncc3)C[C@@H](CO)O2)CC1	-2%	x	x	-12%	0	x
COc1cc(OC)cc(-c2c(Sc3ccccc3)c3cc(-c4ccc(SC)cc4)ccc3n2C)c1	-12%	x	x	-18%	24	x
Cc1ccc(S(=O)(=O)NCC(=O)N2CCN(c3ccc(F)cc3)CC2)cc1	-4%	1%	u	-8%	-8	-2%
O=C(COC(=O)c1ccccc1C(=O)c1ccc(Cl)c([N+](=O)[O-])c1)NC1CCCCCC1	u	u	2.6µM*	23µM*	-107*	3.7µM*
COC(=O)c1cc(=O)n(Cc2ccc3c(c2)OCO3)c(=Nc2ccc(F)c(Cl)c2)s1	8.2µM*	3%	11%	6.5µM*	-6	1%
COc1cccc(CNC(=O)c2c(OC)cc(=O)n3c2CCN(C(=O)C2CC24CCCCC4)CC3)c1 (configuration not stated)	0%	x	x	-15%	x	x
Nc1nc(Sc2c([N+](=O)[O-])cc(C(F)(F)F)cc2[N+](=O)[O-])n[nH]1	7.3µM*	u	u	21µM*	-100*	u
COc1ccc(NC(=O)c2cc(C3CCCCN3S(C)(=O)=O)on2)c(C)c1 (configuration not stated)	-11%	x	x	-4%	0	x
NC(=O)c1ccc(NC(=O)COC(=O)C2CCN(S(=O)(=O)c3cccs3)CC2)cc1	1%	-5%	12%	-10%	16	-3%
COc1ccccc1[C@]1(C)ON(c2ccccc2C(F)(F)F)C1=O	26µM*	u	14%	u	-100*	9%
O=S(=O)(c1cccc(Br)c1)N1CCN(c2ncnc3scc(-c4ccccc4)c23)CC1	u	x	0%	u	55	-9%
O=C(Cn1ncc2c3ccccc3n(Cc3cccc(Cl)c3)c2c1=O)Nc1ccc(F)cc1F	29µM*	x	x	21µM*	x	x
Cc1ccc(S(=O)(=O)N(C)c2ccc(C(=O)Nc3c(C)n(C)n(-c4ccccc4)c3=O)cc2)cc1	-12%	-1%	-3%	-9%	12	104%[1.84 µM]
O=C(NC(C(=O)N/N=C/c1ccccn1)c1n[nH]c(=O)c2ccccc12)c1ccccc1 (configuration not stated)	-1%	4%	u	3%	22	28%
COc1ccc(OC)c(/C=N/NC(=O)CCc2ccc(O)c(O)c2)c1	21µM*	u	13%	u	-26	u
COc1cccc(C(=O)Nc2sc3c(c2C#N)CCN(C(C)=O)C3)c1	2.1µM*	20µM*	4.6µM*	1.5µM*	71	4.6µM*
Cc1ccc(NC(=O)N(Cc2ccc3c(c2)OCO3)Cc2cc3cc4c(cc3[nH]c2=O)OCCO4)cc1	18µM*	0%	0%	u	u	-2%
COc1ccc(O)c(CN2CCC(n3nccc3NC(=O)C3CCCC3)CC2)c1	u	0%	-1%	u	-4	u
COc1ccc(C2=NN(C(=O)CSc3nnc(-c4ccccc4F)o3)C(c3ccco3)C2)cc1 (configuration not stated)	u	u	u	21µM*	9	0%
Brc1ccc(CNc2cc3c(cc2Br)OCCO3)cc1	5%	u	0%	u	u	-2%
SMILES	DT40 TDP1 CPT	BCR signal inh	MCF10A rereplic	DT40 TDP1 no CPT	IL1B secr inh	SW480 rerep
CCCCOCCCn1c(-c2ccco2)nc2nc3ccccc3nc21	u	16%	20%	21µM*	-29	16%[9.22 µM]
COc1ccc(NC(=O)NC(C)C2CC3CCC2C3)cc1 (configuration not stated)	11%	-6%	22%	-16%	-80*	0%
FC(F)(F)c1ccccc1-c1ccc2ncnc(NC3CC3)c2c1	23µM*	x	x	21µM*	x	x
CC(O)[C@@H]1NC(=O)[C@H](Cc2ccccc2)NC(=O)[C@H](C(C)O)NC(=O)[C@H](CCCCN)NC(=O)[C@H](Cc2c[nH]c3ccccc23)NC(=O)[C@H](Cc2ccccc2)NC(=O)[C@H](Cc2ccccc2)NC(=O)[C@H](CC(N)=O)NC(=O)[C@H](CCCCN)NC(=O)[C@@H](NC(=O)CNC(=O)[C@H](C)N)CSSC[C@@H](C(=O)O)NC(=O)[C@H](CO)NC1=O (some centres not stated)	-7%	x	x	-13%	x	x
COc1ccc(C(=O)Nc2ccc(NC(=O)Cc3ccccc3)cn2)cc1	1%	7%	21%	-16%	32	6%
CCOCc1cn(CC(=O)c2ccc([N+](=O)[O-])cc2)c(C)nc1=N	23µM*	5%	19%	u	21	-1%
c1ccc(COc2ccc(OCCCNC3CCCC3)cc2)cc1	u	-23%	u	21µM*	-96*	26%
Cc1ccccc1Cn1nc(C)c(NC(=O)c2sc3ccccc3c2Cl)c1C	u	6%	u	21µM*	-26	10%
CCCCc1ccc(NC(=O)N[C@@H](C)C(=O)O)cc1	4.6µM*	-1%	0%	5.2µM*	21	-2%
O=C1c2ccccc2C(c2nnnn2Cc2ccccc2)N1Cc1ccc2c(c1)OCO2 (configuration not stated)	-29%	x	x	-28%	0	x
O=C(NCc1ccccc1Cl)c1ccc(CSc2nc3ccncc3[nH]2)cc1	-9%	-26%	13%	u	-76*	-4%
CCN(Cc1ccccc1)S(=O)(=O)c1c(C)[nH]c(C)c1C(=O)N1CCCCC1	-1%	0%	0%	-12%	-12	-5%
O=C1/C(=C/c2cccc(F)c2)Oc2cc(O)ccc21	u	u	15%	u	-79*	1%
COc1ccc(Br)cc1/C=C/C(=O)NC(=S)Nc1ccc(CN2CCOCC2)cc1	16µM*	u	-3%	16µM*	-3	-2%
